The panel holds about 83,000 compounds, 20% with a hit somewhere; the sample as a whole holds those more often.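 Cell lines were cultured in 96-well plates, exposed to a single compound concentration, and assessed for percent growth 48 hours later.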 Unmarked numbers belong to inactive results. Activity calls are given as the source filed them. The calls were made as follows: active = growth percent below 10; inactive = the rest.

Nine compounds from PubChem BioAssay (NCI) can be followed below.

Some test systems named below: SK-MEL-2 melanoma; EKVX NSCLC; SN12C renal; UO-31 renal; TK-10 renal; ACHN renal; CAKI-1 renal; MOLT-4 leukemia; SR leukemia; OVCAR-8 ovarian; OVCAR-5 ovarian; OVCAR-4 ovarian; SK-OV-3 ovarian; IGROV1 ovarian; OVCAR-3 ovarian; HS 578T breast; NCI/ADR-RES ovarian; A498 renal; CCRF-CEM leukemia; RPMI-8226 leukemia.
Holding throughout (test): NCI-60 one-dose screen, 48 h (100 = growth as untreated, 0 = no growth, -100 = all killed)
Conditions in all cases: 10 µM

For the compound `C=CCn1c(SCC(=O)Nc2ccc(C(=O)/C=C/c3ccc(Cl)cc3)cc2)nnc1-c1cc(-c2ccccc2)nc2ccccc12`, the growth is 97.2% in the test on SK-MEL-2 melanoma; 79.1% in the test on EKVX NSCLC; 70.8% with SN12C renal; 35.4% in the test with UO-31 renal; 94.8% in the test on TK-10 renal; 82.3% with ACHN renal. The growth with CAKI-1 renal is 61.7%; with MOLT-4 leukemia, 12.8%; in the test on SR leukemia, 6.5% (active); with OVCAR-8 ovarian, 26.4%; with OVCAR-5 ovarian, 90.4%; in the test with OVCAR-4 ovarian, 44.1%. Besides, the growth is 100% with SK-OV-3 ovarian; -62% (active) in the test with IGROV1 ovarian; 63.7% in the test on OVCAR-3 ovarian; 86.3% in the test with HS 578T breast; 78.9% with NCI/ADR-RES ovarian.

`CC(C)(C)OC(=O)N1CCc2c(sc3ncnc(N/N=C/c4ccccc4Br)c23)C1`: the growth is 91.7% in the test on SK-MEL-2 melanoma; 52.2% with EKVX NSCLC; 78.7% in the test with SN12C renal; 32.7% in the test with UO-31 renal; 79.6% in the test on TK-10 renal; 42.4% in the test on ACHN renal. The growth in the test with CAKI-1 renal is 54.4%; in the test on A498 renal, 84.7%; with MOLT-4 leukemia, 21.2%; in the test on SR leukemia it was 39.4%; with OVCAR-8 ovarian it was 71.6%; in the test on OVCAR-5 ovarian, 78.3%. Further, the growth in the test with OVCAR-4 ovarian was 72.9%; in the test on SK-OV-3 ovarian it was 114%; in the test with IGROV1 ovarian, 68.6%; with OVCAR-3 ovarian it was 62.9%; in the test on HS 578T breast, 98.7%; in the test on NCI/ADR-RES ovarian it was 71.6%.

`COc1ccc(C(=O)CC(CC(=O)c2ccc(OC)cc2)c2c(C)nn(-c3ccccc3)c2Cl)cc1`: the growth in the test on SK-MEL-2 melanoma is 94.3%; with EKVX NSCLC, 102%; in the test with SN12C renal it was 93.3%; in the test on UO-31 renal, 72.8%; in the test on TK-10 renal it was 103%; with ACHN renal, 90.8%. Further, the growth in the test with CAKI-1 renal was 85.1%; in the test on A498 renal, 80.8%; in the test on OVCAR-5 ovarian, 91.8%; in the test on OVCAR-4 ovarian, 101%; in the test on SK-OV-3 ovarian it was 109%; in the test with IGROV1 ovarian, 104%. Also, the growth with OVCAR-3 ovarian was 115%; in the test on HS 578T breast it was 94.4%; in the test on NCI/ADR-RES ovarian, 95.5%.

For `C/C(=C/CCC(C)[C@@H]1CC[C@]2(C)C3=C(CC[C@@]12C)[C@@]1(C)CCC(=O)C(C)(C)[C@@H]1CC3)C(=O)O` (some centres undefined), the growth is -52.1% (active) with SK-MEL-2 melanoma; -76.5% (active) with EKVX NSCLC; -77.5% (active) with SN12C renal; -95.5% (active) in the test with UO-31 renal; -86.1% (active) in the test on TK-10 renal; -93.5% (active) in the test with ACHN renal. Also, the growth in the test with CAKI-1 renal was -92.8% (active); in the test on CCRF-CEM leukemia, -21% (active); with MOLT-4 leukemia, -35.3% (active); with SR leukemia it was -27.8% (active); in the test with OVCAR-8 ovarian, -21.9% (active); in the test on OVCAR-5 ovarian, -75.6% (active). Further, the growth in the test on OVCAR-4 ovarian was -70.2% (active); in the test on SK-OV-3 ovarian it was -97.5% (active); with IGROV1 ovarian, -87% (active); with OVCAR-3 ovarian, -96% (active); in the test with HS 578T breast, -37.3% (active); in the test with NCI/ADR-RES ovarian, -52.8% (active).

For `CC[C@H]1OC(=O)[C@H](C)[C@@H](O[C@H]2C[C@@](C)(OC)[C@@H](O)[C@H](C)O2)[C@H](C)[C@@H](O[C@@H]2O[C@H](C)C[C@H](N(C)C)[C@H]2O)[C@](C)(OC)C/C(C)=C2/O[C@@]1(C)C=C2C`, the growth was -17.3% (active) in the test on SK-MEL-2 melanoma; 75% in the test with EKVX NSCLC; 76.9% in the test on SN12C renal; 50.5% in the test with UO-31 renal; 97.4% in the test on TK-10 renal; 24.5% in the test on ACHN renal. Besides, the growth is 21.7% with CAKI-1 renal; 83.9% in the test on A498 renal; 1.08% (active) in the test on MOLT-4 leukemia; 14.8% in the test with SR leukemia; 78.5% in the test with OVCAR-8 ovarian; 24.9% in the test with OVCAR-5 ovarian. The growth in the test with OVCAR-4 ovarian is 73.5%; in the test on SK-OV-3 ovarian it was 102%; with IGROV1 ovarian, 58.1%; in the test on OVCAR-3 ovarian, 75.3%; with HS 578T breast, 62.5%; in the test with NCI/ADR-RES ovarian it was 65.4%.

Consider `CCOC(=O)CSc1nc(-c2cc(OC)ccc2OC)cc(-c2ccc(OC)cc2)c1C#N`, for which the growth with SK-MEL-2 melanoma is 84.3%; in the test with EKVX NSCLC, 74.1%; in the test with SN12C renal, 79.5%; in the test with UO-31 renal it was 63%; in the test with TK-10 renal it was 75.7%; in the test with ACHN renal it was 76.7%. The growth with CAKI-1 renal is 83.4%; in the test on MOLT-4 leukemia, 76.6%; in the test on SR leukemia, 69.7%; with OVCAR-8 ovarian, 82.4%; in the test on OVCAR-5 ovarian, 97.3%; with OVCAR-4 ovarian, 101%. Further, the growth is 85% in the test on SK-OV-3 ovarian; 55.4% in the test with IGROV1 ovarian; 95.4% with OVCAR-3 ovarian; 90.2% with HS 578T breast; 81.6% with NCI/ADR-RES ovarian.

With `CCC(c1ccc(OC)cc1)C(CC)c1ccc(O)c(CN2CCN(C)CC2)c1` (centres undefined), the growth is 62.2% in the test with SK-MEL-2 melanoma; 44.3% in the test with EKVX NSCLC; 55.1% with SN12C renal; 37.3% in the test with UO-31 renal; 72.2% in the test with TK-10 renal; 69% with ACHN renal. The growth in the test with CAKI-1 renal was 41.1%; with CCRF-CEM leukemia, 56.9%; in the test with MOLT-4 leukemia, 57.4%; in the test on SR leukemia, 4.26% (active); with RPMI-8226 leukemia, -21.6% (active); in the test on OVCAR-8 ovarian, 67%. Moreover, the growth in the test on OVCAR-5 ovarian was 80.4%; in the test on OVCAR-4 ovarian it was 60.2%; in the test on SK-OV-3 ovarian it was 78.7%; in the test with IGROV1 ovarian, 68.5%; in the test on OVCAR-3 ovarian, 79.8%; in the test with HS 578T breast, 61.4%. The growth with NCI/ADR-RES ovarian was 60.3%.

Turning to `O=C1CSC(=S)N1/N=C/c1ccc(Cl)s1`, the growth is 98.6% in the test with SK-MEL-2 melanoma; 101% in the test with EKVX NSCLC; 95.8% with SN12C renal; 79.3% in the test with UO-31 renal; 118% in the test with TK-10 renal; 98.4% in the test with ACHN renal. Further, the growth was 100% in the test on CAKI-1 renal; 98.6% with CCRF-CEM leukemia; 102% with MOLT-4 leukemia; 98.2% in the test with SR leukemia; 97.4% in the test with RPMI-8226 leukemia; 106% in the test with OVCAR-8 ovarian. Moreover, the growth in the test with OVCAR-5 ovarian was 97.6%; with OVCAR-4 ovarian it was 119%; with SK-OV-3 ovarian, 92.6%; in the test on IGROV1 ovarian it was 100%; in the test on OVCAR-3 ovarian it was 104%; in the test on HS 578T breast, 112%. Besides, the growth with NCI/ADR-RES ovarian is 97.5%.

Regarding `CC1=CC2C(C(O)CC3(C)C2CC(C)C32OCOC23COCO3)C2(C)C/C(=C/O)C(=O)C=C12` (centres undefined), the growth in the test with SK-MEL-2 melanoma is 76.1%; in the test on EKVX NSCLC, 48.8%; with SN12C renal, 26.2%; in the test on UO-31 renal, 10.5%; with TK-10 renal, 42.7%; with ACHN renal it was 8.9% (active). Also, the growth with CAKI-1 renal was 67.6%; in the test with CCRF-CEM leukemia, -3.03% (active); in the test on MOLT-4 leukemia, -32.8% (active); in the test with SR leukemia it was -38.8% (active); with OVCAR-8 ovarian, 43.8%; in the test on OVCAR-5 ovarian it was 63.2%. Moreover, the growth with OVCAR-4 ovarian was 35.8%; in the test with SK-OV-3 ovarian, 48.5%; in the test with IGROV1 ovarian, 70.9%; in the test on OVCAR-3 ovarian, 10.8%; with HS 578T breast, 83.4%; in the test on NCI/ADR-RES ovarian, 17.3%.
